Broadly, the inhibition is the drop in the measured response relative to a control, in per cent.

In experiment [1] the target is RAC-alpha serine/threonine-protein kinase (Homo sapiens) (UniProt P31749). Conditions: at 0.1 µM.
Experiment [2] shares this target. Conditions: at 1 µM.
The target in experiment [3] is RAC-beta serine/threonine-protein kinase (Homo sapiens) (UniProt P31751). To be noted: at 0.1 µM.
For experiment [4] the target is unchanged. To be noted: at 1 µM.
For experiment [5], the target named is RAC-gamma serine/threonine-protein kinase (Homo sapiens) (UniProt Q9Y243). Conditions: at 0.1 µM.
RAC-gamma serine/threonine-protein kinase (Homo sapiens), sequence (Q9Y243 whole entry): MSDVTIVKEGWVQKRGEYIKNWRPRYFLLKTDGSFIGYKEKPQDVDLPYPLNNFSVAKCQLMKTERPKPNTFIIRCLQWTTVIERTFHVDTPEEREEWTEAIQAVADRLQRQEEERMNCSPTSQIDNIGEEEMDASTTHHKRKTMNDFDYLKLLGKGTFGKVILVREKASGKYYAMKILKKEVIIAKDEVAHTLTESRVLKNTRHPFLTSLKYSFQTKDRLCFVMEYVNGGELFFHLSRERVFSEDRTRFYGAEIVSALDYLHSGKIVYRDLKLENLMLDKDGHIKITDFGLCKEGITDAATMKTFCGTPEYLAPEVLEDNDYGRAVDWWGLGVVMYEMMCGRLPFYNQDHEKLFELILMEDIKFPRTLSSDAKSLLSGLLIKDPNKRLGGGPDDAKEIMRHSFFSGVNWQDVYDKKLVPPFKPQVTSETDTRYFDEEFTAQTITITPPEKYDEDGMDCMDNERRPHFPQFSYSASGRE
Experiment [6] has the same target. To be noted: at 1 µM.
The target of experiment [7] is G protein-coupled receptor kinase 6 (Homo sapiens) (UniProt P43250). Conditions: at 0.1 µM.
G protein-coupled receptor kinase 6 (Homo sapiens), sequence (P43250 whole entry, looked up): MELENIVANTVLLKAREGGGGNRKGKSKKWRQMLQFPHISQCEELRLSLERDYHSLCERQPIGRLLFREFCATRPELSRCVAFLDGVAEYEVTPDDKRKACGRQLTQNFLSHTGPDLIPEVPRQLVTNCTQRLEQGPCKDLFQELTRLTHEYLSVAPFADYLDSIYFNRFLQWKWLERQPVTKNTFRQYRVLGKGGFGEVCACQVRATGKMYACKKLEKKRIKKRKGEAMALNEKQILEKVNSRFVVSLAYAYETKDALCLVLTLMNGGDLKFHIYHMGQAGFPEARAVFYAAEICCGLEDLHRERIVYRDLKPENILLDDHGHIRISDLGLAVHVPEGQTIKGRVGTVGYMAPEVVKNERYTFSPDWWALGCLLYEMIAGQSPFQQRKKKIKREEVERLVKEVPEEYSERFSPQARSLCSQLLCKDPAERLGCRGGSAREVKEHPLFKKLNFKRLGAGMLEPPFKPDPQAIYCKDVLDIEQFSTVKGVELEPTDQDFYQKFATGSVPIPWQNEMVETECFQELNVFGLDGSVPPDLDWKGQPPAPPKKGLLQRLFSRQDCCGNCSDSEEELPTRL
Experiment [8] has the same target. Conditions: at 1 µM.
Experiment [9] concerns the target T1, Rhodopsin kinase GRK7 (Homo sapiens) (UniProt Q8WTQ7).
T1 sequence (whole entry): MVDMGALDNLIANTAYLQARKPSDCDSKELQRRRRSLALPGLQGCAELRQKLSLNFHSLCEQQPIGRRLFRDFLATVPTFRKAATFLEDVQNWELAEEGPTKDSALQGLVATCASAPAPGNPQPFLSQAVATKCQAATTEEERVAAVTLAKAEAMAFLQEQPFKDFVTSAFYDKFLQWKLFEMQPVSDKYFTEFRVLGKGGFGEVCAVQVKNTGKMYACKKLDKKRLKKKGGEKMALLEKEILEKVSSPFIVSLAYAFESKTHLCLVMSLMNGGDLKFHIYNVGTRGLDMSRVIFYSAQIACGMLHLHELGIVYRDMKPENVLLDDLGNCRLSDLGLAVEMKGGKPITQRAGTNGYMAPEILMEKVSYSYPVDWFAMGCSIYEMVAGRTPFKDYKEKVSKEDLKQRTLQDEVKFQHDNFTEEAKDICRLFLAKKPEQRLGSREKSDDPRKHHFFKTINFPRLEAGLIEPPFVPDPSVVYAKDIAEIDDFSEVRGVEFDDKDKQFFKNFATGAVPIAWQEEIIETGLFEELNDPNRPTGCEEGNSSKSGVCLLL
Conditions: at 0.1 µM.

Experiment [10] has as its target T1, Rhodopsin kinase GRK7 (Homo sapiens). Conditions: at 1 µM.
Experiment [11] deals with Serine/threonine-protein kinase MRCK alpha (Homo sapiens) (UniProt Q5VT25). To be noted: at 0.1 µM.
Serine/threonine-protein kinase MRCK alpha (Homo sapiens), sequence (Q5VT25 whole entry): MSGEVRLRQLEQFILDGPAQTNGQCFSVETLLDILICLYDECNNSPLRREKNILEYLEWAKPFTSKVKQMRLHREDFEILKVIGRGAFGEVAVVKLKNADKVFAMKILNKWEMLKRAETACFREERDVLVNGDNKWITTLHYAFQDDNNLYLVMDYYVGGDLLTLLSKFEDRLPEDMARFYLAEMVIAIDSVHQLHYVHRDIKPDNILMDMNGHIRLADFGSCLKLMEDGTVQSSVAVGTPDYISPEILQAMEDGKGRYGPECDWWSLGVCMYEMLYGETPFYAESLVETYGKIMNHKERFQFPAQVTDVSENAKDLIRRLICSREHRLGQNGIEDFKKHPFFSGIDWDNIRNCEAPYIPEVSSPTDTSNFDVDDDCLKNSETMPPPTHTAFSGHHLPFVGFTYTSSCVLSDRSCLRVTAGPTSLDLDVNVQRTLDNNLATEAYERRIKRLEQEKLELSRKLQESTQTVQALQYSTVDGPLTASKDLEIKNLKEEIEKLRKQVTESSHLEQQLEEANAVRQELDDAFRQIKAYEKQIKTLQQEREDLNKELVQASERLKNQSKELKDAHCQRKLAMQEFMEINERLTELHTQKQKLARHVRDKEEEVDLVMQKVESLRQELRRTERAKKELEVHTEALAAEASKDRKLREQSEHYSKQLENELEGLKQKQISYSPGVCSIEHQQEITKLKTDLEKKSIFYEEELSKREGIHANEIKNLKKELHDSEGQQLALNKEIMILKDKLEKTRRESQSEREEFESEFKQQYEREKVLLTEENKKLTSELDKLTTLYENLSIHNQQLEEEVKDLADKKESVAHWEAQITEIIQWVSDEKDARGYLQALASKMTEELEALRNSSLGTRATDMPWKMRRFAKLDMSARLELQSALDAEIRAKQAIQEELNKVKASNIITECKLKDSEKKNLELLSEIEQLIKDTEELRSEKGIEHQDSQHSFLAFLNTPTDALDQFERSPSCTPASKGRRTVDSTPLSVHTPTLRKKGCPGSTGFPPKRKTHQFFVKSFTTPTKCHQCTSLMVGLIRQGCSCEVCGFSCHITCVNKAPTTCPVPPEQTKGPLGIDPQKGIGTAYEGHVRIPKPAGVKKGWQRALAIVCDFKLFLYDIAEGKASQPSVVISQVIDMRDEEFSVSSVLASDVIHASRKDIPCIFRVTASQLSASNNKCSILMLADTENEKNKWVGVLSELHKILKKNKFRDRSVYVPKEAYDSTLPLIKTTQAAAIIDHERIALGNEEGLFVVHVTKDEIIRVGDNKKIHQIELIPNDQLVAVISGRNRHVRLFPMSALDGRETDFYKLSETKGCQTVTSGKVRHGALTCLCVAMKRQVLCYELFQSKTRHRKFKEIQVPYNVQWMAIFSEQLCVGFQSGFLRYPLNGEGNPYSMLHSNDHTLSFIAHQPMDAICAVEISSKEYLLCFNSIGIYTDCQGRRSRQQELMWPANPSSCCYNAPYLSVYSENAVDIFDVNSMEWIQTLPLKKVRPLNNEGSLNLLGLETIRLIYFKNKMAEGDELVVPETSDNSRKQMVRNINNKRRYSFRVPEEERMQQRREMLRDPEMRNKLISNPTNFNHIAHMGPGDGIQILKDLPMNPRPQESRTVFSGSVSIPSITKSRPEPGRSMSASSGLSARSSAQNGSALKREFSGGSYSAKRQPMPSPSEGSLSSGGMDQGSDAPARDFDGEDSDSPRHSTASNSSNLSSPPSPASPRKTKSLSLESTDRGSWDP
For experiment [12] the target is unchanged. Conditions: at 1 µM.
Experiment [13] deals with Serine/threonine-protein kinase MRCK beta (Homo sapiens) (UniProt Q9Y5S2). Conditions: at 0.1 µM.
The target is the same in experiment [14]. To be noted: at 1 µM.
Experiment [15] has as its target Ribosomal protein S6 kinase alpha-5 (Homo sapiens) (UniProt O75582). Conditions: at 0.1 µM.
Experiment [16] shares this target. To be noted: at 1 µM.
The target of experiment [17] is Ribosomal protein S6 kinase alpha-4 (Homo sapiens) (UniProt O75676). Conditions: at 0.1 µM.
Ribosomal protein S6 kinase alpha-4 (Homo sapiens), sequence (O75676 whole entry, looked up): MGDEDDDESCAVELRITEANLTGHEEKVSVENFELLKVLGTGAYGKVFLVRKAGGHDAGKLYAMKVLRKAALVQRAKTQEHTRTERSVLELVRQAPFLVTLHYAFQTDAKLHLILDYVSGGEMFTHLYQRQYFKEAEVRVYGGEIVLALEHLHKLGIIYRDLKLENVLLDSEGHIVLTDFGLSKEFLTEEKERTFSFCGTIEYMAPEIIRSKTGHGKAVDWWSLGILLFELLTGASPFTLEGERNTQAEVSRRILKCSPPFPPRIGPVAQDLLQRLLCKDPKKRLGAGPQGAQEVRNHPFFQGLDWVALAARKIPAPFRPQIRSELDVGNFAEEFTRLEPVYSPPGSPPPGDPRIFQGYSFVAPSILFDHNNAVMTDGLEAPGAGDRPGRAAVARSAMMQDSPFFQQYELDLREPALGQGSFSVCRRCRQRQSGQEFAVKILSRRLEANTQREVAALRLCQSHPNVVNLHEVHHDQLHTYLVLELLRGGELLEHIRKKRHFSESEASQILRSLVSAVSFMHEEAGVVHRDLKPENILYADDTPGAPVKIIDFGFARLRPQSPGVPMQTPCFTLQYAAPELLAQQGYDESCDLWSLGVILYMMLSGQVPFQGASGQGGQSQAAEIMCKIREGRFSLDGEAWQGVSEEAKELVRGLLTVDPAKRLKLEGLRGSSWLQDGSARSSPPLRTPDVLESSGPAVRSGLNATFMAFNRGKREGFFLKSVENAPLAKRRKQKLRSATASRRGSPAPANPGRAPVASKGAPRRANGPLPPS
Experiment [18] has the same target. Conditions: at 1 µM.
Experiment [19] has as its target Ribosomal protein S6 kinase beta-1 (Homo sapiens) (UniProt P23443). To be noted: at 0.1 µM.
For experiment [20] the target is unchanged. Conditions: at 1 µM.

Values joined by “and” are separate entries in the source; they are usually repeats but may differ in a detail not shown here. Equal entries are not always repeated.

RAC-beta serine/threonine-protein kinase (Homo sapiens), sequence (P31751 whole entry): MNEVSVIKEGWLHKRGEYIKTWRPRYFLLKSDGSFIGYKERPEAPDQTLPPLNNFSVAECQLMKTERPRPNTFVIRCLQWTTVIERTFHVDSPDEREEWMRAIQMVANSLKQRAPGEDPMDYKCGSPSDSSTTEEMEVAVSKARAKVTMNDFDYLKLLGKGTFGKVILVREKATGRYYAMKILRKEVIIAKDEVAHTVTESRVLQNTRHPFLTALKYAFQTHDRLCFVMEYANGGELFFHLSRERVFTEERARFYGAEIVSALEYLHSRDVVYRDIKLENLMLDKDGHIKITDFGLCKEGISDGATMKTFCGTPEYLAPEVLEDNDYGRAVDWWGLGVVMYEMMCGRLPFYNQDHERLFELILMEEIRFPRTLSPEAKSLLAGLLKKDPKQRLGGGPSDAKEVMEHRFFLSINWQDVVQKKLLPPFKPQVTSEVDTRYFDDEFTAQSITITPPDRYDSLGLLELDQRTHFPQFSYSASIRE
Ribosomal protein S6 kinase beta-1 (Homo sapiens), sequence (P23443 whole entry, looked up): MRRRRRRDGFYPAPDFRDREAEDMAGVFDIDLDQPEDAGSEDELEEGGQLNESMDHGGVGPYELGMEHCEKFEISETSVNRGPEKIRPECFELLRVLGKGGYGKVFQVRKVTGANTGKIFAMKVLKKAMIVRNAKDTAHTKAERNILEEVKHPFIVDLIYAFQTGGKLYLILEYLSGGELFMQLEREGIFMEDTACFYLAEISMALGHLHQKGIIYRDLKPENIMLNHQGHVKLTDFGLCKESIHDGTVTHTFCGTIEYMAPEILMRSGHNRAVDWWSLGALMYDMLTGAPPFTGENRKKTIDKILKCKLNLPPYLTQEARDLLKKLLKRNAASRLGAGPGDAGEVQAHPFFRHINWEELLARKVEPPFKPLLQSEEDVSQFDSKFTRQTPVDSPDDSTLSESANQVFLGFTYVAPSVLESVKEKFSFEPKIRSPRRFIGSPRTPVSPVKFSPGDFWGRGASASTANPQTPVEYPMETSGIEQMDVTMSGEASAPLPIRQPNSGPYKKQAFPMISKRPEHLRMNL
RAC-alpha serine/threonine-protein kinase (Homo sapiens), sequence (P31749 whole entry): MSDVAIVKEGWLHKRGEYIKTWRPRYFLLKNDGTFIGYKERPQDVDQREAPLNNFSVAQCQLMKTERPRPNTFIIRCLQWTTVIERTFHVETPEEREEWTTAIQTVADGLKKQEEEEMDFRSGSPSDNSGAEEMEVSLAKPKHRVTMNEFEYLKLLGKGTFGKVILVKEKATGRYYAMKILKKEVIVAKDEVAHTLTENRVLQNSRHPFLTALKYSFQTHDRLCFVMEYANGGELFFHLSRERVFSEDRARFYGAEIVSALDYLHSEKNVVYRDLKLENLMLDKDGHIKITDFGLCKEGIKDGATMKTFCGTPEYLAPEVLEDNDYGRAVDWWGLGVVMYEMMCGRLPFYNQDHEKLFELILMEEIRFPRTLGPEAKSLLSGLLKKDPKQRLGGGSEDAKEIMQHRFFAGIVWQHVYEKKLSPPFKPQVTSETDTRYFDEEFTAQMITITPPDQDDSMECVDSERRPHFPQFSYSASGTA

As to `Nc1ncnc2occ(-c3ccc(NC(=O)Nc4cc(C(F)(F)F)ccc4F)cc3)c12`, the inhibition is 0.73% and -2.6% in [1]; 0.58% and -1.87% in experiment [2]; 1.35% and -1.97% in [3]; 0.45% and -2.44% in experiment [4]; 1.41% and -1.65% in experiment [5]; 1.58% and 0.37% in experiment [6]. The inhibition in [7] is 0.64% and -1.58%; in [8], -4.06% and -1.29%; in experiment [9], 0.46% and 3.18%; in experiment [10], -5.44% and -7.01%; in experiment [11], 0.43%; in experiment [12] it was -0.27% and 0.62%. Besides, the inhibition is 0.53% and -0.08% in [13]; 0.77% and -0.99% in [14]; 5.58% and -0.86% in experiment [15]; 23.9% and 10.9% in [16]; 3.23% and -1.15% in experiment [17]; 19.7% and 6.99% in [18]. Further, the inhibition in [19] was 28.2% and 17.1%; in experiment [20] it was 77.4% and 70.2%.
Take `Cc1nnc(-c2cccc(-c3ccc(C(=O)NCC4CC4)cc3)c2)o1`: the inhibition in [1] stood at 0.55%; in [2], 1.35%; in [3], 2.63%; in experiment [4], 1.84%; in experiment [5], 1.35%; in [6] it was 1.48%. Also, the inhibition in experiment [7] is 3.35%; in [8], 10.4%; in experiment [9], 6.78%; in experiment [10] it was 6.04%; in experiment [11], -0.4%; in experiment [12], 2.11%. The inhibition in experiment [13] is -0.19%; in experiment [14], -0.8%; in experiment [15], 4.52%; in experiment [16] it was 3.95%; in experiment [17], 3.13%; in experiment [18], 3.75%. Besides, the figures for the inhibition in experiment [19] and in experiment [20] were 1.6% and 3.46%, respectively.
`NS(=O)(=O)c1ccc(N/N=C2\C(=O)Nc3cccc(CCc4ccncc4)c32)cc1`: the inhibition in [1] was 0.52%; in experiment [2], 0.04%; in experiment [3], -0.35%; in experiment [4] it was 0.27%; in [5], 0.45%; in [6] it was 1.65%. In addition, the inhibition is 0.11% in experiment [7]; 1.61% in experiment [8]; 7.3% in [9]; 5.05% in experiment [10]; -0.78% in [11]; -0.69% in experiment [12]. Further, the inhibition in experiment [13] was 0.54%; in experiment [14], 0.31%; in experiment [15], -0.75%; in experiment [16] it was -0.48%; in [17], 0.37%; in [18], 2.61%. The values for the inhibition in [19] and in experiment [20] were 0.08% and -0.48%, respectively.
In the case of `CC1=C(C(=O)Nc2ccc3[nH]nc(C)c3c2)C(c2ccc(C(F)(F)F)cc2)CC(=O)N1` (stereo not given), the inhibition in experiment [1] is 1.17%; in [2], 1.18%; in [3] it was 0.84%; in [4], 1.11%; in experiment [5] it was 0.54%; in experiment [6] it was 2.53%. Besides, the inhibition in experiment [7] was 3.68%; in experiment [8], 14.7%; in [9] it was 0.8%; in [10], -5%; in experiment [11] it was 1.9%; in experiment [12], 17.1%. In addition, the inhibition amounted to 5.5% in experiment [13]; 37.4% in experiment [14]; 6.02% in experiment [15]; 28.8% in [16]; 1.31% in [17]; 11.5% in experiment [18]. Moreover, the inhibition in experiment [19] was 1.6%; in experiment [20], 9.4%.
On to `CS(=O)(=O)CCNCc1ccc(-c2ccc3ncnc(Nc4ccc(OCc5cccc(C(F)(F)F)c5)cc4)c3c2)o1`, for which the inhibition was 0.68% in experiment [1]; 0.01% in [2]; 0.73% in experiment [3]; 1.64% in [4]; 0.95% in experiment [5]; 2.79% in experiment [6]. The inhibition in experiment [7] turned out to be 6.2%; in [8] it was 3.84%; in [9], 8.32%; in [10], 0.47%; in experiment [11], 1.26%; in [12], 5.01%. Besides, the inhibition in experiment [13] is 0.69%; in experiment [14], 2%; in experiment [15], 4.18%; in experiment [16], 3.88%; in [17] it was 1.66%; in experiment [18], 2.03%. The inhibition in experiment [19] came to 1.39%; in experiment [20], 3.25%.
With `COc1cccc(-n2ncc3c(N/N=C/c4ccc(C(=O)NCCN(C)C)cc4)ncnc32)c1`, the inhibition in [1] was 0.53%; in experiment [2] it was -4.74%; in experiment [3], 1.29%; in experiment [4], -2.95%; in [5], 1.33%; in experiment [6], -1.17%. In addition, the inhibition in experiment [7] is -2.74%; in [8], -7.47%; in experiment [9] it was 1.52%; in experiment [10], -8.73%; in [11], 2.1%; in experiment [12], 7.78%. Besides, the inhibition in experiment [13] was 2.49%; in [14], 8.24%; in experiment [15], 3.26%; in experiment [16], 8.01%; in [17], 1.32%; in experiment [18] it was 4.69%. Besides, the values for the inhibition in experiment [19] and in [20] were 4.61% and 20.9%, respectively.
